Assay results taken from PubChem BioAssay (Tox21).
Records with an inconclusive call do not appear. Unmarked numbers belong to inactive results. Active and inactive are the calls of the source. Calls come from the whole dose curve; as a rule, active = well fitted cell-killing curve with a large enough effect in the repeat runs; inconclusive = weak or mixed curves, or effect the other way; inactive = no such curve, though single readings can be large or run the other way.
% is set by controls: 0 for no effect and ±100 for the full control effect; potency is the fitted concentration of half-maximal effect.

Experiment: qHTS assay to identify small molecule agonists of the estrogen receptor alpha (ER-alpha) signaling pathway in the presence of an antagonist - cell viability counter screen (AID 1259386);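 note: cells exposed to compounds for 22 h at 37 °C before the viability read; nearly all actives have a fitted effect of over 30% in size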
Conditions: VM7Luc4E2 viability, CellTiter-Fluor fluorescence, 22 h; series mostly up to 92.4 µM; activity change, negative = cytotoxicity: at the top concentration
Source text: National Center for Advancing Translational Sciences [NCATS]
NIH Chemical Genomics Center [NCGC]
U.S. Environmental Protection Agency [EPA]
National Institutes of Environmental Health Sciences [NIEHS]
National Toxicology Program [NTP]
U.S. Food and Drug Administration [FDA]
Estrogen receptor (ER), a member of nuclear hormone receptor plays an important role in development, metabolic homeostasis and reproduction. Two subtypes of ER, ER-alpha and ER-beta, have similar expression patterns with some uniqueness in both types. Endocrine disrupting chemicals (EDCs) and their interactions with steroid hormone receptors like ER causes disruption of normal endocrine function. Therefore, it is important to understand the effect of environmental chemicals in ER signaling pathway. For identifying ER agonists, VM7Luc4E2 cell line has been used in the current assay.
VM7Luc4E2 cell line (provided by Denison MS, University of California) endogenously expresses full-length ER-alpha and is stably transfected with a plasmid containing four estrogen responsive elements (ERE) upstream of a luciferase reporter gene. This current screening for measuring luciferase reporter gene activity using VM7Luc4E2 cells against Tox21 10K library collection is a confirmation study on agonist mode screening in presence of ER-antagonist (ICI-182,780) at 10.0nM final concentration. The cytotoxicity of the compounds was tested in parallel by measuring the cell viability using CellTiter-Fluor assay system (Promega, Madison, WI) in the same wells.
Tox21 Assay Protocol Summary:
VM7Luc4E2 cells were cultured in phenol red free assay medium containing 10% charcoal stripped FBS for 5 days prior to the assay. The cells were dispensed at 4,000 cells in 4uL of assay medium per well into white wall/solid-bottom 1536-well plates (Corning Life Sciences, Corning, NY) using a Multidrop Combi (Thermo Fisher Scientific Inc., Waltham, MA) dispenser. After the assay plates were incubated at 37C and 5% CO2 for 24hr, 1uL of 10.0nM (final concentration) ICI-182,780 or assay buffer was added using two separate tips of Flying Reagent Dispenser (FRD, Aurora Discovery, San Diego, CA). Then 23nL of compounds dissolved in DMSO at 15 concentrations and positive controls or DMSO only was transferred to the assay plates by a Pintool station (Wako, San Diego, CA). The assay plates were incubated at 37C and 5% CO2 for 22hr. After 21hr incubation at 37C, 1uL/well CellTiter-Fluor reagent (Promega Corporation, Madison, WI) was added to each well using FRD and after 1hr incubation at 37C and 5% CO2, the fluorescence signal was measured on ViewLux plate reader (PerkinElmer, Shelton, CT).
For `S=C(SSC(=S)N1CCCCC1)N1CCCCC1`, the “activity change, negative = cytotoxicity” value was -2.82% [at 42.5 µM].
In the case of `Cc1c(Cl)c(=O)oc2cc(OP(=O)(OCCCl)OCCCl)ccc12`, the “activity change, negative = cytotoxicity” value was 6.58% [at 42.5 µM].
With `CCCCCCCCCCCCCCCCCCn1cc[n+](C)c1` the Potency was 60.8 µM (active).
In the case of `CC(C)[C@H](C(=O)O[C@H](C#N)c1cccc(Oc2ccccc2)c1)c1ccc(Cl)cc1`, the “activity change, negative = cytotoxicity” value was 6.09%.
In the case of `COc1ccc([N+](=O)[O-])cc1O`, the “activity change, negative = cytotoxicity” value was -4.99% [at 42.5 µM].
For `CC(C)CC(C)Nc1ccc(Nc2ccccc2)cc1` (stereo not given), the Potency was 60.1 µM (active).
With `Clc1ccc(C(c2ccc(Cl)cc2)C(Cl)(Cl)Cl)cc1` the “activity change, negative = cytotoxicity” value was 0.376% [at 42.5 µM].
With `CC(=O)[O-].[Tl+]` the “activity change, negative = cytotoxicity” value was -8.42%.
With `O=C(O)C1C2CCC(O2)C1C(=O)O` (stereo not given) the “activity change, negative = cytotoxicity” value was 5.97%.
In the case of `C1CCC2CCCCC2C1` (stereo not given), the “activity change, negative = cytotoxicity” value was 0.0365%.
With `CCOP(=S)(OCC)SCS(=O)(=O)CC` the “activity change, negative = cytotoxicity” value was 0.143%.
In the case of `CN(C)[C@@H]1C(=O)C(C(N)=O)=C(O)[C@@]2(O)C(=O)C3=C(O)c4c(O)ccc(Cl)c4[C@@](C)(O)[C@H]3C[C@@H]12`, the “activity change, negative = cytotoxicity” value was 0.867%.
With `BrC(Br)Br` the “activity change, negative = cytotoxicity” value was 0.513%.
In the case of `COP(=S)(OC)Oc1cc(Cl)c(Br)cc1Cl`, the “activity change, negative = cytotoxicity” value was -2.2%.
In the case of `CCC(C)(C)C(=O)OC1=C(c2ccc(Cl)cc2Cl)C(=O)OC12CCCCC2`, the “activity change, negative = cytotoxicity” value was 2.48%.
In the case of `Cc1ccc(CCl)cc1`, the “activity change, negative = cytotoxicity” value was 1.63%.
In the case of `[Cl][Sb]([Cl])[Cl]`, the Potency was 54.5 µM (active).
For `Oc1cccc(-c2ccccc2)c1`, the “activity change, negative = cytotoxicity” value was -1.54%.
For `O=c1[nH]c2ccccc2n1C1CCN(CCCC(c2ccc(F)cc2)c2ccc(F)cc2)CC1`, the Potency was 54.5 µM (active).
In the case of `O=c1ssc(Cl)c1Cl`, the “activity change, negative = cytotoxicity” value was -5.83%.
For `ClC1=C(Cl)[C@]2(Cl)[C@@H]3[C@@H](Cl)[C@@H](Cl)C[C@@H]3[C@@]1(Cl)C2(Cl)Cl`, the “activity change, negative = cytotoxicity” value was 0.879%.
For `CCS(=O)(=O)c1cccnc1S(=O)(=O)NC(=O)Nc1nc(OC)cc(OC)n1`, the “activity change, negative = cytotoxicity” value was 0.562%.
With `Nc1ccccc1C(=O)Oc1ccc2ccccc2c1` the “activity change, negative = cytotoxicity” value was 0.287%.
With `N#Cc1ccccc1N` the “activity change, negative = cytotoxicity” value was -5.66%.
With `C[C@@H]1CC[C@@]2(OC1)O[C@H]1[C@@H](O)[C@H]3[C@@H]4CC[C@H]5C[C@@H](O[C@@H]6O[C@H](CO)[C@H](O[C@@H]7O[C@H](CO)[C@@H](O)[C@H](O[C@@H]8OC[C@@H](O)[C@H](O)[C@H]8O)[C@H]7O[C@@H]7O[C@H](CO)[C@@H](O)[C@H](O[C@@H]8O[C@H](CO)[C@@H](O)[C@H](O)[C@H]8O)[C@H]7O)[C@H](O)[C@H]6O)[C@H](O)C[C@]5(C)[C@H]4CC[C@]3(C)[C@H]1[C@@H]2C` the Potency was 72.8 µM (active).
In the case of `Fc1cccc(Cl)c1CCl`, the “activity change, negative = cytotoxicity” value was -0.53%.
With `NNC(=O)c1ccccc1` the “activity change, negative = cytotoxicity” value was 1.29%.
For `COC(=O)N(C(=O)N1COC2(C(=O)OC)Cc3cc(Cl)ccc3C2=N1)c1ccc(OC(F)(F)F)cc1` (stereo not given), the “activity change, negative = cytotoxicity” value was 0.181% [at 42.5 µM].
In the case of `CC1(C)CN=C(NN=C(/C=C/c2ccc(C(F)(F)F)cc2)/C=C/c2ccc(C(F)(F)F)cc2)NC1`, the Potency was 43.3 µM (active).
With `c1ccc2c(c1)OCC(C1=NCCN1)O2` (stereo not given) the “activity change, negative = cytotoxicity” value was -23.6% [at 42.5 µM].
With `ClCCN1CCOCC1` the “activity change, negative = cytotoxicity” value was 0.708%.
In the case of `Cc1cc(C(C)(C)c2cc(C)c(O)c(C)c2)cc(C)c1O`, the “activity change, negative = cytotoxicity” value was -8.32%.
In the case of `O=C(CBr)c1ccc(O)cc1`, the “activity change, negative = cytotoxicity” value was 0.684%.
With `N#CNC#N` the “activity change, negative = cytotoxicity” value was 1.4%.
For `C[C@]12CC[C@H]3[C@@H](CCC4=CC(=O)CC[C@@]43C)[C@@H]1CC[C@@H]2O`, the “activity change, negative = cytotoxicity” value was 6.54%.
In the case of `Nc1ccc([N+](=O)[O-])cc1Cl`, the Potency was 54.5 µM (active).
With `N#Cc1ccc(O)cc1` the “activity change, negative = cytotoxicity” value was -0.499%.
In the case of `CCCCCCCCCBr`, the “activity change, negative = cytotoxicity” value was -0.639%.
With `ClC(Cl)=C(c1ccc(Cl)cc1)c1ccc(Cl)cc1` the Potency was “inactive”.
In the case of `Brc1c(Br)c(Br)c(Oc2c(Br)c(Br)c(Br)c(Br)c2Br)c(Br)c1Br`, the activity change, negative = cytotoxicity was -0.0832% [at 19 µM].
